The results in this text go back to PubChem BioAssay (EPA / NIEHS).

Some compounds were tested as several samples or in several runs, with calls that do not always agree. The source made the active and inactive calls. Rule for the calls: active = hit-call score of the fitted dose curve at least 0.9, where 1 is the maximum; inactive = score below 0.9.

The nature of this experiment: ATG_GATA_CIS: Attagene CIS-FACTORIAL HepG2 Assay for human GATA Binding Protein (AID 2282944). As to conditions: HepG2 GATA cis-element reporter, Attagene multiplex mRNA; actives raise or lower the signal. The procedure: ATG_CIS is a cell-based, multiplexed-readout assay that uses HepG2, a human liver cell line, with measurements taken at 24 hours after chemical dosing in a 24-well plate.ATG_GATA_CIS is one of 52 assay component(s) measured or calculated from the ATG_CIS assay. It is designed to make measurements of mRNA induction, a form of inducible reporter, as detected with fluorescence intensity signals by Reverse transcription polymerase chain reaction (RT-PCR) and Capillary electrophoresis technology.Data from the assay component ATG_GATA_CIS was analyzed into 1 assay endpoint. This assay endpoint, ATG_GATA_CIS, was analyzed with bidirectional fitting relative to DMSO as the negative control and baseline of activity. Using a type of inducible reporter, measures of mRNA for gain or loss-of-signal activity can be used to understand the reporter gene at the transcription factor-level as they relate to the gene GATA1. Furthermore, this assay endpoint can be referred to as a primary readout, because this assay has produced multiple assay endpoints where this one serves a reporter gene function. To generalize the intended target to other relatable targets, this assay endpoint is annotated to the dna binding intended target family, where the subfamily is GATA proteins.
Human liver HepG2 cells are transiently transfected with multiple reporter transcription units (MRTUs) in 6-well plates using FuGene 6 reagent (Roche; 3 ml FuGene/1 mg DNA). The MRTU constructs are regulated by a cis-regulating element (promoter). […] A major difference between the CIS and TRANS system is that in CIS activities of endogenous TFs are measured, whereas the TRANS assay evaluates changes in activities of exogenous, chimeric NR-Gal4 proteins. […] At the end of 24 hour incubation, total RNA was isolated using TriZol reagent (Invitrogen). The isolated RNA is then reverse-transcribed using oligo(dT) primer and Mo-MLV reverse transcriptase (Invitrogen) with DNAse I (Ambion) treatment for 30 min. The one-tenth of the produced cDNA was amplified by PCR using Taq DNA polymerase (Invitrogen) and two reporter sequence-specific primers. The PCR products were fluorescently labeled by primer extension with 6-arboxyfluorescein (6-FAM) 5'-labeled reporter sequence-specific primer (2 min at 95 C, 20 s at 68 C and 10 min at 72 C) and these products were digested with 5U of HpaI (New England Biolabs) for 2h at 37 C. The fragments were purified using Qiaquick PCR columns (Qiagen), analyzed on an ABI 3130xL genetic analyzer (Applied Biosystems) with peak positions identified by using a set of X-rhodamine (ROX)-labeled MapMarker1000 molecular weight standards (BioVentures). The raw capillary electrophoresis data was processed using Attagraph software (Attagene).
`COc1nc(C)nc(NC(=O)NS(=O)(=O)c2ccccc2Cl)n1`: the compound was called inactive.
The AC50 is the concentration at which the activity in the assay is half-maximal. For `OC(c1ccc(Cl)cc1)(c1cncnc1)c1ccccc1Cl` (stereo not given), the outcome was inactive and the AC50 is 12.9 µM (active).
As to `C=CCC1=C(C)C(OC(=O)C2C(C=C(C)C)C2(C)C)CC1=O` (stereo not given), the compound was classed as inactive.
Still for that read-out and setting: then `CNC(=O)ON=CC(C)(C)SC`, with “inactive”; and `CS/C(C)=N/OC(=O)N(C)SN(C)C(=O)O/N=C(\C)SC`, with “inactive”.
`CC1=C(C(=O)Nc2ccccc2)SCCO1`: the compound was classed as inactive.
As for `CC(C)Oc1cc(-n2nc(C(C)(C)C)oc2=O)c(Cl)cc1Cl`, the compound was classed as inactive.
On to `CCCC1COC(Cn2cncn2)(c2ccc(Cl)cc2Cl)O1` (stereo not given), for which the call was inactive.
For the compound `CNC(=S)S`, the outcome was inactive.
`N#CC(CCc1ccc(Cl)cc1)(Cn1cncn1)c1ccccc1` (stereo not given): the outcome was inactive.
On the same count and under the same terms, in the case of `CON(C)C(=O)Nc1ccc(Cl)c(Cl)c1` it was “inactive”; in that of `CCCCNC(=O)n1c(NC(=O)OC)nc2ccccc21`, “inactive”.
Same read-out and setting: in the case of `CCCCOC(=O)c1ccccc1C(=O)OCCCC` it was “inactive”; in that of `C=CCC1=C(C)[C@@H](OC(=O)[C@@H]2[C@@H](C=C(C)C)C2(C)C)CC1=O`, “inactive”; in that of `CCOC(=O)C(Cl)Cc1cc(-n2nc(C)n(C(F)F)c2=O)c(F)cc1Cl` (stereo not given), “inactive”.
On the same count and under the same terms, in the case of `CCNc1nc(Cl)nc(NC(C)C)n1` it was “inactive”; in that of `CCCN(CCC)c1c([N+](=O)[O-])cc(S(N)(=O)=O)cc1[N+](=O)[O-]`, “inactive”; in that of `COC(=O)N(OC)c1ccccc1COc1ccn(-c2ccc(Cl)cc2)n1`, “inactive”.
On to `C=CC1(C)OC(=O)N(c2cc(Cl)cc(Cl)c2)C1=O` (stereo not given), for which the outcome was inactive.
On the same count and under the same terms, then `O=C(O)c1nc(Cl)ccc1Cl`, with “inactive”; and `COP(=S)(OC)Oc1nc(Cl)c(Cl)cc1Cl`, with “inactive”.
On to `CCON=C(CC)C1=C(O)CC(c2c(C)cc(C)cc2C)CC1=O` (stereo not given), for which the compound was called inactive.
The same measure, in the same setting: in the case of `CC(C)C1(C)N=C(c2nc3ccccc3cc2C(=O)O)NC1=O` (stereo not given) it was “inactive”.
On the same count and under the same terms, in the case of `COc1cnc(OC)n2nc(NS(=O)(=O)c3c(OCC(F)F)cccc3C(F)(F)F)nc12` it was “inactive”; in that of `Cc1c(F)c(F)c(COC(=O)C2C(/C=C(\Cl)C(F)(F)F)C2(C)C)c(F)c1F` (stereo not given), “inactive”.
On the same count and under the same terms, in the case of `COC(=O)C(C)Oc1ccc(Oc2ccc(Cl)cc2Cl)cc1` (stereo not given) it was “inactive”; in that of `CCOc1cc(Oc2ccc(C(F)(F)F)cc2Cl)ccc1[N+](=O)[O-]`, “inactive”.
For the compound `C#CCOS(=O)OC1CCCCC1Oc1ccc(C(C)(C)C)cc1` (stereo not given), the compound was classed as inactive.
Take `Cc1ccc(-c2c(Cl)nc(C#N)n2S(=O)(=O)N(C)C)cc1`: the compound was called inactive.
As for `CO/C=C(/C(=O)OC)c1ccccc1Oc1cc(Oc2ccccc2C#N)ncn1`, the result was inactive.
As for `COC(=O)c1ccccc1C(=O)OC`, the call was inactive.
On the same count and under the same terms, in the case of `Oc1ccccc1-c1ccccc1` it was “inactive”.
The same measure, in the same setting: in the case of `CC(C)(C)c1ccc(CSc2cnn(C(C)(C)C)c(=O)c2Cl)cc1` it was “inactive”; in that of `CC1COC(Cn2cncn2)(c2ccc(Oc3ccc(Cl)cc3)cc2Cl)O1` (stereo not given), “inactive”; in that of `Cc1cc(Cl)ccc1OCC(=O)O`, “inactive”.
Still for that read-out and setting: in the case of `CCNc1nc(Cl)nc(NCC)n1` it was “inactive”.
`CCCCNC(=O)OCC#CI`: the AC50 is 49.2 µM (active) and the compound was classed as inactive.
Regarding `CC(Oc1ccc(Cl)cc1Cl)C(=O)O` (stereo not given), the compound was classed as inactive.
